# Out of some 310,000 compounds screened, about 2,200 (0.71%) showed an effect of 50% or more. Effects have a minus sign here. The entries come from a sample that favours strong results as a whole.
# Target: human ether-à-go-go-related gene (hERG) potassium channel (human, UniProt Q12809)
# Test: primary screen, population patch clamp on CHO cells stably expressing hERG; higher = less effect of the substance
# Procedure: Briefly, Chinese hamster ovary (CHO) cells stably expressing the hERG channel were dislodged from tissue culture flasks and dispensed into PPC plates. […] During the recording, background leak currents were estimated by a 100 ms step to -80 mV from an initial holding potential of -70 mV and subtracted from the subsequent current measurement. The campaign was conducted in two phases using slight differences in recording protocol. In the first phase, the initial voltage pulse used a 100 ms step to -30 mV from a holding potential of -70 mV, a 2 s conditioning step to +25 mV, and a 2 s test step to -30 mV. During the second phase of the screen, the potential during the conditioning step was raised to +45 mV. In both phases of the campaign, a secondary voltage pulse was applied using the same parameters as the second phase initial pulse. The initial and secondary pulses were applied in the absence of compound, and upon application of 1 μM and 10 μM test concentrations. Small molecule effects on hERG current density were quantified by […].
# human ether-à-go-go-related gene (hERG) potassium channel, sequence (Q12809 whole entry, looked up): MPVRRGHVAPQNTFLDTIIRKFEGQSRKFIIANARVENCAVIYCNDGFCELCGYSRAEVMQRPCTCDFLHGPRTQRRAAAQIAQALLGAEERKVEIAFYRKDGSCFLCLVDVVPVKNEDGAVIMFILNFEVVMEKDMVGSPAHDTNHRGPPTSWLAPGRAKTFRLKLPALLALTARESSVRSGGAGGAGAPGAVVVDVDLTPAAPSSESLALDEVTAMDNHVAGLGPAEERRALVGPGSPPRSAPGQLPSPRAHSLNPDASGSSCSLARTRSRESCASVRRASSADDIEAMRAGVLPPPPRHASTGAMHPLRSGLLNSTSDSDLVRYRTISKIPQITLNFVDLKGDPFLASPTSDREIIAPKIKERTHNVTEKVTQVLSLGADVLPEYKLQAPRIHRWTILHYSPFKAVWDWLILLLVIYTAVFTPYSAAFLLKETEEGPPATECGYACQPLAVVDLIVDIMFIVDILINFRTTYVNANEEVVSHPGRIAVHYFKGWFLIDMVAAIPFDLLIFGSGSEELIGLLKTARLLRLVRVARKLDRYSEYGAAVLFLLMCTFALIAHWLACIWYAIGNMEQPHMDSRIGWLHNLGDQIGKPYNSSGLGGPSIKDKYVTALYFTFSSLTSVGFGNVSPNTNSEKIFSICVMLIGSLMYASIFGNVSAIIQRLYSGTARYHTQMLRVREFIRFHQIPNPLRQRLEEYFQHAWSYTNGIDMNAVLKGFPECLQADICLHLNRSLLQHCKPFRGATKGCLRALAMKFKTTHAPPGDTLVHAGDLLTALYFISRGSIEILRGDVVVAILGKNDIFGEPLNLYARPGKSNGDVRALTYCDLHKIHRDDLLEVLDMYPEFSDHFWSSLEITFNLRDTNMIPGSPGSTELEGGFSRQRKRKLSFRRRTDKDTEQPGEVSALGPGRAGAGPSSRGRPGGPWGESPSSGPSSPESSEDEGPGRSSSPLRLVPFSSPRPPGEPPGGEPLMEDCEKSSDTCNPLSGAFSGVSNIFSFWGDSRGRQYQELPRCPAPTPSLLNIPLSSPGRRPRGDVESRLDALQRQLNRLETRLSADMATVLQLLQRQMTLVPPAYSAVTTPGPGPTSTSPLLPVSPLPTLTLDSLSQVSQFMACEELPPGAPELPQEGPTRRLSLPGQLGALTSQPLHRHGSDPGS
row,SMILES,"hERG current change (%, negative = inhibition) at 1uM [%]"
1,c1ccc([C@H]2CN3C(=N2)Sc2ccccc23)cc1,11
2,COc1ccc(N2CCC(CNS(=O)(=O)c3cccc(C(F)(F)F)c3)C2)cc1 (stereo not drawn),4.38
3,O=C(CN1CCC(n2nnc3cc(C(F)(F)F)ccc32)CC1)NCc1cccs1,-56.9
4,CN(C)CCNC(=O)/C(=C/c1ccc(-c2cccc(Cl)c2)o1)NC(=O)c1ccccc1,-31.4
5,CCCCc1cc2c(s1)CCCC/C2=N/O,2.41
6,O=C(Cn1cnc2ccccc21)Nc1ccc(F)c(F)c1,3.75
7,O=C(CC1OC(=O)c2ccccc21)Nc1cc(Cl)ccc1N1CCCC1 (stereo not drawn),8.82
8,CCOC(=O)COc1ccc(CCNC(C)=O)cc1,17.8
9,COc1ccc(C(=O)N/N=C/c2ccc(OC)c(CN3CCCc4ccccc43)c2)cc1,-6.65
10,CCCC(C)C(=O)OCC(=O)Nc1c(Br)cc(C)cc1Br (stereo not drawn),9.86
11,COc1ccccc1N1CCN(CCCOc2ccc(F)cc2)CC1,-60.3
12,CC1CCC(C(C)C)C(OC(=O)Cn2c(-c3ccc(Cl)cc3)[n+](C)c3ccccc32)C1.[Cl-] (stereo not drawn),-58
13,CCOC(=O)N1CCN(C(=O)Cn2cc3c(n2)CCCC3)CC1,-51.2
14,O=[N+]([O-])c1cc(NS(=O)(=O)c2ccc(Cl)nc2)ccc1Cl,-0.66
15,Cc1cccc(NC(=O)CSc2cccc3cccnc23)c1C,13.9
16,CCOc1ccc(S(=O)(=O)N/N=C(\C)c2ccc(Cl)c(Cl)c2Cl)cc1,12.1
17,Cc1ccc(S(=O)(=O)Nc2ccc3c(c2)nc(CCN2CCN(c4ccccn4)CC2)n3C)cc1,-80.7
18,Cc1cc(NC(=O)CSc2nc3c(c(=O)n2-c2ccccc2)SC(C)C3)no1 (stereo not drawn),-8.78
19,COc1ccc(CNS(=O)(=O)c2ccc3c(c2)CCN3C(=O)C2CC2)cc1,5.86
20,COc1ccc(Nc2nc(N)nc(CN(C)C3CCCCC3)n2)cc1,-17.9
21,COc1ccc([N+](=O)[O-])cc1N(CC(=O)Nc1ccccc1C(=O)N1CCOCC1)S(C)(=O)=O,4.57

row,SMILES,"hERG current change (%, negative = inhibition) at 1uM [%]"
1,CCCn1ncc(CN2CCC(C(=O)Nc3cccc(-c4cccc(F)c4)c3)CC2)c1C,-60.6
2,O=[N+]([O-])c1ccc2oc(C3CCCCC3)nc2c1,14.4
3,CCC1CCCCN1CCCNC(=O)C1CCC(CNS(=O)(=O)c2c(C)cc(C)cc2C)CC1 (stereo not drawn),-3.19
4,CC1(c2ccc(OC(F)F)cc2)NC(=O)N(CC(=O)Nc2ccc(N3CCCCC3)cc2)C1=O (stereo not drawn),18
5,CC(C)(C)OC(=O)N1CCC(Cc2cc(-c3cccc(Br)c3)no2)(C(=O)O)CC1,-14
6,Cc1cc(C)cc(C(=O)NCC(=O)OCC(=O)N2c3ccccc3NC(=O)C2(C)C)c1,4.41
7,Cc1cc(=O)[nH]c(N/N=C/c2c(C)nn(-c3ccc(F)cc3)c2Cl)n1,-3.02
8,CCc1ccccc1OCCCCN1CCCC1.O=C(O)C(=O)O,-2.73
9,CCN1CCN(S(=O)(=O)c2cc(OC)ccc2OC)CC1,19
10,CCOC(=O)N1CCC(N2CCCC(C(=O)c3ccc4cc(OC)ccc4c3)C2)CC1 (stereo not drawn),-55.1
11,CN1C2C=C(N(CCc3ccccc3)C(=O)c3ccc(Cl)cc3)CC1CC2.Cl (stereo not drawn),-19.7
12,COc1ccc(CN2CCC(c3nc4ccc(Cl)cc4[nH]3)CC2)cc1,-84
13,Cl.O.O=C(c1ccc(F)cc1)C1CCN(CCn2c(=S)[nH]c3ccccc3c2=O)CC1,-77.7
14,CCOC(=O)CNC(=O)/C(=C\c1ccc(F)cc1)NC(=O)c1ccccc1,-11.7
15,COc1ccc2c(c1)CC1(CN2C)C(=O)NC(=O)N(CCc2ccccc2)C1=O (stereo not drawn),-6.39
16,CC1N(C(=O)N2CCOCC2)CCN1S(=O)(=O)c1ccc(Cl)cc1 (stereo not drawn),4
17,CN(C)CCCN(C(=O)COc1ccccc1)c1nc2c(Cl)cccc2s1.Cl,-45.5
18,O=C(NCCCCO)C(F)(F)C(F)(F)C(F)(F)C(=O)NCCCCO,14.4
19,COc1ccc(N(CC(=O)NCc2ccc(C)cc2)S(=O)(=O)c2c(C)[nH]c(=O)[nH]c2=O)cc1,16
20,COc1ccc(Cl)cc1Nc1nc(-c2sc(NC(=O)CC(C)C)nc2C)cs1,11.1
21,COc1cc2c(cc1OC)C(C)N(CCc1ccc(Cl)cc1)CC2.O=C(O)/C=C\C(=O)O (stereo not drawn),-39.9

# Source: PMC4336329 (PLoS ONE, 2015)
